Assay [1] is described as follows: EP2 hit retest with parallel cAMP counter-assays – cell-based, five parallel assays, C6 glioma, HEK293, counter-screen for EP2 modulator project, confirmation (AID 1080). The following applies: C6 glioma EP2 cells, cAMP HTRF induction. In general terms: A counterscreen serves to expose hits that act by an unwanted route or on another target.
For assay [2], the target named is Prostaglandin E2 receptor EP2 subtype (Homo sapiens) (UniProt P43116). The description is as above. The following applies: C6 glioma EP2 cells, cAMP HTRF induction; stronger effect = higher value; screened at 20 µM (by protocol); percent of 1 uM PGE2 response; plus low (about EC15) PGE2 agonist. (In general: In TR-FRET formats the signal depends on donor and acceptor labels being close together.)

The mark [3] stands for this setting: measured here: EP4 receptor counter-screen, percent of 1 uM PGE2 response, plus low (about EC15) PGE2 agonist.
The mark [4] stands for this setting: measured here: beta2 adrenergic HEK293 counter-screen.
The mark [5] stands for this setting: measured here: cAMP conditions counter-screen.
[6] abbreviates: measured here: parent C6 cells counter-screen.

Structures are written as SMILES. The whole screen tested about 1,300 compounds, of which about 640 (49%) were called active.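 The calls were made as follows: active = cAMP induction above 50% in the main assay while under 30% in all four parallel counter assays; inactive = the rest.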 The set was probably picked from earlier hits. A selection follows.

On to `CC(=O)c1ccc2c(c1)c1ccccc1n2CC(C)C`, for which the cAMP induction was 8.49% in assay [1] (setting [3]); 0.833% in assay [1] (setting [4]); 9.82% in assay [1] (setting [5]); 9.42% in assay [1] (setting [6]); 58.9% (active) in assay [2].

On to `CCOC(=O)C1=C(CN2CCc3ccccc32)NC(=O)NC1c1ccc(Cl)cc1` (stereo not given), for which the cAMP induction in assay [1] (setting [3]) is -13%; in assay [1] (setting [4]), -5.75%; in assay [1] (setting [5]), -12.2%; in assay [1] (setting [6]), -1.26%; in assay [2], 42.4% (inactive).

On to `COc1ccc(C)c(Cn2c(-c3nonc3N)nc3ccccc32)c1`, for which the cAMP induction is 4.7% in assay [1] (setting [3]); -6.52% in assay [1] (setting [4]); 1.9% in assay [1] (setting [5]); 1.52% in assay [1] (setting [6]); 69.6% (active) in assay [2].

For the molecule `O=c1c2ccccc2c(-c2ccccc2)nn1Cc1ccccc1`, the cAMP induction is 1.05% in assay [1] (setting [3]); 4.51% in assay [1] (setting [4]); -1.54% in assay [1] (setting [5]); -0.867% in assay [1] (setting [6]); 78% (active) in assay [2].

As to `CC(C)NC(=S)NN=C1CCCCCCCCCCC1`, the cAMP induction in assay [1] (setting [3]) is 1.01%; in assay [1] (setting [4]), 7.6%; in assay [1] (setting [5]) it was 2.87%; in assay [1] (setting [6]) it was -7.59%; in assay [2], 54.8% (active).

On to `CC1(C)Cc2nc3sc4c(SCC(=O)NC(c5ccccc5)c5ccccc5)ncnc4c3cc2CO1`, for which the cAMP induction in assay [1] (setting [3]) is 71.8%; in assay [1] (setting [4]), 71.7%; in assay [1] (setting [5]), 70.8%; in assay [1] (setting [6]), 70%; in assay [2], 68.6% (inactive).

Turning to `Cc1cccc(Cn2c(N3CCN(c4ccccc4)CC3)nc3c2c(=O)n(C)c(=O)n3C)c1`, the cAMP induction in assay [1] (setting [3]) is -5.29%; in assay [1] (setting [4]), -6.91%; in assay [1] (setting [5]) it was 5.21%; in assay [1] (setting [6]), 1.06%; in assay [2], 54.8% (active).

As to `COC(=O)CSc1nc2c(c(C3CC=CCC3)c1C#N)CCC2` (stereo not given), the cAMP induction in assay [1] (setting [3]) is 1.11%; in assay [1] (setting [4]) it was 7.56%; in assay [1] (setting [5]), 3.4%; in assay [1] (setting [6]), 4.46%; in assay [2], 69.8% (active).

With `FC(F)(F)c1cccc(-c2cc3ccccc3nc2N2CCCC2)c1`, the cAMP induction is 17.7% in assay [1] (setting [3]); -13% in assay [1] (setting [4]); -2.73% in assay [1] (setting [5]); -3.28% in assay [1] (setting [6]); 52.7% (active) in assay [2].

Take `CC(C)(C)c1nc2ccccc2c(=O)n1N1C(=O)c2ccccc2C1=O`: the cAMP induction is -2.16% in assay [1] (setting [3]); 4.41% in assay [1] (setting [4]); 5.06% in assay [1] (setting [5]); 3.57% in assay [1] (setting [6]); 36.9% (inactive) in assay [2].

`Cc1nc2ccccc2c(-c2ccccc2)c1C(=O)c1ccccc1`: the cAMP induction in assay [1] (setting [3]) was 2.31%; in assay [1] (setting [4]), 4.97%; in assay [1] (setting [5]) it was -6.03%; in assay [1] (setting [6]) it was -0.11%; in assay [2], 88.9% (active).

With `CCN1CCN(c2c(Cl)cccc2NC(=O)c2ccc(Br)o2)CC1`, the cAMP induction in assay [1] (setting [3]) was 9.56%; in assay [1] (setting [4]), -6.35%; in assay [1] (setting [5]), 8.3%; in assay [1] (setting [6]), 10.5%; in assay [2], 45.8% (inactive).

Turning to `Cc1ccccc1C(=O)Nc1ccccc1Sc1ccccc1`, the cAMP induction in assay [1] (setting [3]) is -6.34%; in assay [1] (setting [4]), -0.06%; in assay [1] (setting [5]), -1.62%; in assay [1] (setting [6]), -1.24%; in assay [2], 73.7% (active).

Turning to `COc1ccccc1NC(=O)CSc1nnc(Cn2nnc(-c3ccccc3)n2)n1-c1ccccc1`, the cAMP induction in assay [1] (setting [3]) was -5.84%; in assay [1] (setting [4]), -2.51%; in assay [1] (setting [5]), 2.46%; in assay [1] (setting [6]) it was 3.99%; in assay [2], 61.9% (active).

Take `CCCCCn1c(SCCC(C)C)nc2c1c(=O)[nH]c(=O)n2C`: the cAMP induction was -16.3% in assay [1] (setting [3]); -18.1% in assay [1] (setting [4]); 1.4% in assay [1] (setting [5]); -0.767% in assay [1] (setting [6]); 59.3% (active) in assay [2].

Turning to `CCCCOc1ccc(-c2nnc(-c3ccco3)o2)cc1`, the cAMP induction in assay [1] (setting [3]) is -1.8%; in assay [1] (setting [4]) it was -7.34%; in assay [1] (setting [5]) it was 3.34%; in assay [1] (setting [6]) it was 3.09%; in assay [2], 50.4% (active).

Regarding `CCOCC(=O)Nc1sc2c(c1C(=O)OCC)CCCC2`, the cAMP induction was -16% in assay [1] (setting [3]); 3.07% in assay [1] (setting [4]); 3.98% in assay [1] (setting [5]); 1.75% in assay [1] (setting [6]); 40.6% (inactive) in assay [2].

Consider `CCOC(=O)c1c(C2CC2)csc1NC(=O)CSCc1c(C)noc1C`, for which the cAMP induction was -15.3% in assay [1] (setting [3]); -5.42% in assay [1] (setting [4]); -2.02% in assay [1] (setting [5]); 2.56% in assay [1] (setting [6]); 48.8% (inactive) in assay [2].

On to `Cc1ccc(Nc2cc(C)nc3c(C)ccc([N+](=O)[O-])c23)cc1`, for which the cAMP induction in assay [1] (setting [3]) is -1.3%; in assay [1] (setting [4]) it was 15.4%; in assay [1] (setting [5]), 0.53%; in assay [1] (setting [6]), -0.713%; in assay [2], 57.4% (active).

Turning to `CCc1ccccc1NC(=O)/C(=C/c1ccccc1)c1ccccc1`, the cAMP induction in assay [1] (setting [3]) was -11.7%; in assay [1] (setting [4]), 34%; in assay [1] (setting [5]) it was -0.563%; in assay [1] (setting [6]), -0.623%; in assay [2], 53.6% (inactive).

Consider `O=C(CN1CCCCC1)N1c2ccccc2Sc2ccc(C(F)(F)F)cc21`, for which the cAMP induction was -11.3% in assay [1] (setting [3]); -1.41% in assay [1] (setting [4]); -5.21% in assay [1] (setting [5]); -5.14% in assay [1] (setting [6]); 47.3% (inactive) in assay [2].

Consider `O=c1[nH]c(CSc2ncc(-c3ccc(F)cc3)n2Cc2ccco2)nc2ccccc12`, for which the cAMP induction in assay [1] (setting [3]) is -12.9%; in assay [1] (setting [4]), -5.45%; in assay [1] (setting [5]), -6.27%; in assay [1] (setting [6]), -5.69%; in assay [2], 39.9% (inactive).

For `CC(C)Oc1ccc(Cc2n[nH]c(=S)n2Cc2ccccc2)cc1Cl`, the cAMP induction is -4.47% in assay [1] (setting [3]); -10.4% in assay [1] (setting [4]); 0.63% in assay [1] (setting [5]); 2.28% in assay [1] (setting [6]); 40% (inactive) in assay [2].

As for `Cc1cc(NC(=O)CN2CCCC(C)C2)n(-c2nc3ccccc3s2)n1` (stereo not given), the cAMP induction in assay [1] (setting [3]) is 16.2%; in assay [1] (setting [4]), 6.5%; in assay [1] (setting [5]) it was -2.07%; in assay [1] (setting [6]), -6.69%; in assay [2], 50.7% (active).

On to `CN(C)Cc1ccc(F)cc1Sc1cc(Cl)ccc1Cl`, for which the cAMP induction in assay [1] (setting [3]) is -1.47%; in assay [1] (setting [4]), -10.1%; in assay [1] (setting [5]) it was -3.1%; in assay [1] (setting [6]) it was 2.77%; in assay [2], 45.2% (inactive).

As for `CCCc1cc(-c2n[nH]c(=S)n2Cc2ccccc2)cs1`, the cAMP induction in assay [1] (setting [3]) is 1.9%; in assay [1] (setting [4]), -7.59%; in assay [1] (setting [5]) it was -4.47%; in assay [1] (setting [6]), 1.74%; in assay [2], 37.8% (inactive).

(Values after PubChem BioAssay AID1080 (Emory University Molecular Libraries Screening Center, 2008).)
